Out of some 52,000 compounds screened, about 4,300 (8.3%) were called active. Only a selection was taken, and actives are over-represented in it overall. Unmarked numbers belong to inactive results. Rule as the data show it: active = survival mostly below about 52% (no sharp cut-off); inactive = mostly above about 56%.
tested on: DeltatarO mutant; experiment: growth inhibition of S. aureus wild type versus tarO mutant, primary screen, teichoic acid synthesis inhibitors, RN4220, OD600 (AID 463173); details: OD600, 18 h, stronger effect = lower value, screened at 18.75 µg/mL (by protocol)

Compound	survival
Cc1cc(NC(=O)NCc2ccc3c(c2)CCN3C(=O)c2ccccc2)ccc1Br	116%
COc1ccc(NC(=O)CSc2nc3c(oc4ccccc43)c(=O)n2-c2ccccc2)cc1OC	63%
Cc1ccc(S(=O)(=O)Nc2nc(C)c(NC(=O)NC3C=NN=C3)s2)cc1	90%
COc1ccc(CCNC(=O)C(=O)NCC(c2ccco2)S(=O)(=O)c2cccs2)cc1 (stereo not given)	99%
COc1ccc(CNC(=O)CSc2ncc(S(=O)(=O)c3ccc(Br)cc3)c(=O)[nH]2)cc1	62%
COc1ccc(CN2COc3ccc4c(-c5ccc(OC)cc5)cc(=O)oc4c3C2)cc1	65%
O=C1CN(C(=O)COc2ccc(Cl)cc2)C(c2ccccc2)c2cc(Br)ccc2N1 (stereo not given)	60%
Cc1c2cnn(-c3ccccc3)c(=O)c2c(C)n1CCCC(=O)Nc1ccc(F)cc1F	72%
Cc1cc(C)c(NC(=O)CSc2ccc(-c3sc(-c4ccccc4)nc3C)nn2)c(C)c1	33%
Cc1ccc(Cl)cc1NC(=O)NCc1cccn1Cc1ccc(F)cc1	104%
CC(=O)c1cccc(NC(=O)c2ccc(Cl)c(S(=O)(=O)N3CCOCC3)c2)c1	73%
COc1ccc(OCC(=O)N(Cc2cccc(OC)c2)C2CCS(=O)(=O)C2)cc1 (stereo not given)	79%
Cc1c(C(=O)N2CCC(C)CC2)c(S(=O)(=O)NCc2ccc(Cl)cc2)c(C)n1C	128%
CCc1ccc(CN2CCc3nc(Nc4ccccc4)ncc3C2)cc1	84%
CCN(C(=O)CSc1ncc(S(=O)(=O)c2ccc(C)c(Cl)c2)c(=O)[nH]1)c1cccc(C)c1	99%
CCOc1ccccc1NC(=O)CSc1nc2ccccc2nc1N1CCOCC1	4% (active)
COc1cc(OC)cc(C(=O)Nc2ccc3oc(-c4ccc(Cl)cc4)nc3c2)c1	50% (active)
Cc1oc(CC(C)C)cc1C(=O)O	104%
Cc1cc(C)n2nc(-c3ccccc3)cc2n1	97%
COCCNC(=S)N1CCC(NC(=O)Nc2ccc(F)cc2)CC1	91%
O=S(=O)(Nc1cccc(C(F)(F)F)c1)c1ccc(-c2cnc(C3CC3)o2)cc1	91%
Cc1ccc(NC(=O)Cn2c(=O)n(-c3ccc(CC(=O)NCC4CCCO4)cc3)c(=O)c3ccccc32)cc1 (stereo not given)	95%
O=C(NCC(c1ccco1)S(=O)(=O)c1cccs1)c1ccc(Cl)cc1 (stereo not given)	102%
CCCc1cc(=O)[nH]c(Nc2ccc(C(=O)O)cc2)n1	62%
Cc1ccc(CN(C(=O)COc2ccc(C)c(C)c2)C2CCS(=O)(=O)C2)o1 (stereo not given)	92%
COc1cc(C)ccc1OCCSc1nc2ccc(NC(=O)c3ccccc3F)cc2s1	99%
O=C(NCCCN1CCOCC1)C1CC(c2ccccc2O)=NO1 (stereo not given)	97%

Compound	survival
CCOc1ccc(NC(=O)N2CC=C(c3c[nH]c4ccccc34)CC2)cc1	83%
Cc1cn2c(=O)cc(COC(=O)COc3ccc(F)cc3)nc2s1	70%
CCN(c1cccc(C)c1)S(=O)(=O)c1c(C)nc2sc(C)cn2c1=O	73%
Cc1ccc(S(=O)(=O)c2cn(C)c3cc(N4CCCC4)c(F)cc3c2=O)c(C)c1	67%
COc1ccc(OC)c(CNS(=O)(=O)c2ccc3[nH]c4c(c3c2)CCCCC4)c1	79%
Cc1ccc(N2C(=O)C(CC(=O)Nc3ccc(F)cc3)N(CCC3=CCCCC3)C2=O)cc1 (stereo not given)	55% (active)
CCOC(=O)c1ccc(NC(=O)CSc2ccc(-c3sc(C)nc3C)nn2)cc1	37% (active)
CC(=O)Nc1cccc(NC(=O)Cn2cnc3c2c(=O)n(C)c(=O)n3C)c1	70%
COc1ccc(OC)c(NC(=O)c2ccc3c(SCC(=O)O)c4c(nc3c2)CCCC4)c1	64%
O=C(OCc1ccccc1F)c1ccc(-c2nnn(Cc3ccccc3)n2)cc1	122%
COc1cccc(C2C(C(N)=O)=C(C)Nc3ncnn32)c1 (stereo not given)	71%
COc1ccccc1C(=O)N(c1ccc(C)cc1)S(=O)(=O)c1ccc(Cl)cc1	74%
CCN(C(=O)CCc1nc(-c2ccc(C)cc2)no1)c1cccc(C(F)(F)F)c1	-5% (active)
COc1cc(NC(=O)C2CCN(c3nc4ccccc4nc3C(F)(F)F)CC2)cc(OC)c1	101%
CS(=O)(=O)c1ccc2nc(NC(=O)CN3C(=O)c4ccccc4C3=O)sc2c1	85%
COc1ccc(NC(=O)CCCN2C(=O)COc3ccc(C)cc32)cc1OC	119%
COc1cccc(C(=O)c2sc3nc(-c4ccccc4)cc(C(F)(F)F)c3c2N)c1	37% (active)
CCN1CCc2nc3sc(C(=O)Nc4cccc(Cl)c4C)c(N)c3cc2C1	125%
COC(=O)c1ccc(NS(=O)(=O)c2ccc3[nH]c4c(c3c2)CCCCC4)cc1	91%
c1ccc(Oc2ccc(N=NN3CCCCC3)cc2)cc1	74%
Cc1ccc2nc(NC(=O)CSc3nccn3Cc3ccccc3)sc2c1	37% (active)
CN1CCc2nc3sc(C(=O)Nc4cccc(C#N)c4)c(N)c3cc2C1	54% (active)
COc1ccc(C(=O)OCc2cc(=O)n3nc(-c4cccs4)sc3n2)cc1	60%
O=C(O)c1ccc(NC(=O)c2cn(-c3ccccc3)nc2-c2ccc(Br)cc2)cc1	24% (active)
Cc1cc(N2CCN(C)CC2)nc2ccc(NC(=O)c3ccccc3F)cc12	122%
O=C(Nc1sc2c(c1C(=O)NCc1ccccc1)CCCC2)c1cc(=O)c2cc(Cl)ccc2o1	49%
CCCCNC(=O)CCC(=O)NNc1nc2ccccc2c2nc(-c3ccccc3)nn12	78%

Compound	survival
Cc1cc(C)c2oc(C(=O)Nc3ccc(S(=O)(=O)N4CCCCC4)cc3)cc(=O)c2c1	45% (active)
Cc1ccc2oc(-c3ccc(C)c(NC(=O)C(C)(C)Oc4ccc(Cl)cc4)c3)nc2c1	13% (active)
O=S(=O)(CCN1CCOCC1)c1ccc(Oc2ccc(S(=O)(=O)CCN3CCOCC3)cc2)cc1	70%
CS(=O)(=O)N1CCc2cc(C(=O)Nc3cccc(F)c3)ccc21	68%
CCOC(=O)c1cnc2ccc(OCC)cc2c1N1CCN(c2cccc(Cl)c2)CC1	3% (active)
COc1cccc(-c2nc(CSCC(=O)NCCc3ccc(Cl)cc3)c(C)o2)c1	-4% (active)
COc1cc(NS(=O)(=O)c2ccc(NC(=O)c3ccc(C(C)=O)cc3)cc2)nc(OC)n1	87%
CCCn1c(NCc2ccc(N(CC)CC)cc2)nc2ccccc21	29% (active)
CCc1ccc2oc(C(=O)N(Cc3ccc(N(C)C)cc3)Cc3ccco3)c(C)c2c1	71%
Cc1ccc(CN(Cc2ccco2)C(=O)c2oc3c(C)c(C)ccc3c2C)cc1	50%
COC(=O)c1ccccc1NC(=O)c1oc2ccc3c(c2c1C)C(=O)CC(C)(C)O3	80%
CCc1ccc(CNc2ccc3c(c2)ncn3C(C)(C)C)cc1	-16% (active)
Cc1nc(SC(C)C(=O)Nc2ccccc2Cl)cc(-c2ccccc2)n1 (stereo not given)	61%
CCOc1nc(NCCO)nc(NCCC2=CCCCC2)n1	67%
N#Cc1cc2cc3c(cc2nc1SCC(=O)N1CCN(c2ccc(F)cc2)CC1)OCCO3	67%
Cc1cc(NC(=O)C2CCCN(S(=O)(=O)c3ccc(Br)s3)C2)ccc1Br (stereo not given)	68%
COc1ccc(-c2cc(C(F)(F)F)nc(NCc3ccc(F)cc3)n2)cc1	1% (active)
O=C(CSc1nc(-c2ccco2)cc(C(F)(F)F)n1)N1CCCC1	79%
CCOc1ccc(NS(=O)(=O)c2ccc(NC(=O)N3CCCC3)cc2)cc1	101%
COc1ccc(CCNC(=O)c2ccc3c(c2)N(Cc2ccccc2C)C(=O)c2ccccc2S3)cc1OC	118%
Cc1ccccc1NC(=O)Nc1nnc(N2CCCCCC2)s1	94%
COc1ccc(-n2nc(C(=O)NCCc3ccc(OC)c(OC)c3)c3c4ccccc4n(C)c3c2=O)cc1	89%
COc1ccc(CNC(=O)CN(C)S(=O)(=O)c2ccc3[nH]c4c(c3c2)CCCC4)cc1	70%
Cc1cccc2c1-c1sc(C(=O)NCCCN3CCN(c4ccccc4F)CC3)cc1CO2	63%
Cc1ccccc1-c1nnc(C2CCN(S(=O)(=O)c3ccc(Cl)cc3)CC2)o1	89%
COc1ccc(CNC(=O)c2c3c(nc4ccccc24)C(=O)N(C2CCCCC2)C3)cc1	83%
COc1ccc(OC)c2sc(N3CCN(C(=O)C(C)(C)C)CC3)nc12	89%

Compound	survival
Clc1ccc(-c2noc3ncnc(NC4CCCCC4)c23)cc1	21% (active)
CCc1ccc(S(=O)(=O)c2cn(CC)c3cc(N4CCCCC4)c(F)cc3c2=O)cc1	83%
CCCC(CCC)C(=O)Nc1cccc(-c2cn3cccnc3n2)c1	83%
CCC(C)NC(=O)c1c(-c2ccccc2)c(-c2ccccc2)nn(C)c1=O (stereo not given)	50%
CCCn1c(=O)c2sccc2n2c(CCCC(=O)NC3CCCCC3)nnc12	80%
COCCCNC(=O)c1sc2nc3n(c(=O)c2c1C)CCC3	91%
CCOc1ccc2c(c1)c(=O)c(C(=O)c1ccc(CC)cc1)cn2CC(=O)Nc1ccccc1C	70%
COc1ccc(S(=O)(=O)N2CCC(c3nc4ccccc4s3)CC2)cc1OC	86%
O=C(CS(=O)(=O)c1nc(-c2ccc(Cl)cc2)cn1-c1ccccc1)Nc1cccc(Cl)c1	68%
COc1ccc(C2Nc3ccccc3-c3nnc(SC)nc3O2)cc1C (stereo not given)	67%
O=S(=O)(c1ccc(Cl)cc1)N1CCC(c2ccncc2)CC1	73%
COC(=O)c1ccc(NC(=O)c2c(-c3ccccc3)c(-c3ccccc3)nn(C)c2=O)cc1	58%
Cc1ccc(CNc2nc3c(c(=O)n(C)c(=O)n3C)n2Cc2ccc(Cl)cc2)cc1	54%
CCS(=O)(=O)N1CCc2cc(C(=O)Nc3cc(C)cc(C)c3)ccc21	80%
Cc1ccc(CNC(=O)Cn2c3ncccc3c(=O)n2-c2ccc(C)cc2)cc1	116%
O=C(CCc1ccccc1)NCc1nc2cccnc2n1Cc1ccc(F)cc1	-4% (active)
CCOC(=O)c1cc2oc(C)cc2n1CCCN1C(=O)c2ccccc2C1=O	0% (active)
CCOc1ccc(Nc2c(S(=O)(=O)c3ccccc3)cnc3ccc(CC)cc23)cc1	34% (active)
O=C(Cn1c(=O)c2cccn2c2ccccc21)NCCc1ccccc1	62%
COc1ccccc1CNC(=O)CN1C(=O)CCCc2ccccc21	94%
CCOc1ccc(-c2cc(NC(=O)c3ccccc3)c(C(=O)OC)s2)cc1	94%
CC(NC(=O)c1ccc2c(c1)N(Cc1ccc(Cl)cc1)C(=O)c1ccccc1S2=O)c1ccccc1 (stereo not given)	73%
Cc1nn(C)c2c1c(C(F)(F)F)cc(=O)n2CC(=O)NCc1ccccc1Cl	80%
Cc1cc(C(F)(F)F)nn1-c1nc(-c2ccccc2)cc(C(F)(F)F)n1	17% (active)
